# Measured values: ChEMBL document CHEMBL1961873, “Compounds: GSK PKIS; Assays: Nanosyn kinase panel” (2012)
# Legend:
# [1] = biological target: Protein kinase C gamma type (Homo sapiens) (UniProt P05129); details: at 1 µM;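 further: each value is an averaged percent inhibition of the enzyme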
# [2] = biological target: T1, Protein kinase C iota type (Homo sapiens) (UniProt P41743); details: at 0.1 µM
# T1 sequence (whole entry): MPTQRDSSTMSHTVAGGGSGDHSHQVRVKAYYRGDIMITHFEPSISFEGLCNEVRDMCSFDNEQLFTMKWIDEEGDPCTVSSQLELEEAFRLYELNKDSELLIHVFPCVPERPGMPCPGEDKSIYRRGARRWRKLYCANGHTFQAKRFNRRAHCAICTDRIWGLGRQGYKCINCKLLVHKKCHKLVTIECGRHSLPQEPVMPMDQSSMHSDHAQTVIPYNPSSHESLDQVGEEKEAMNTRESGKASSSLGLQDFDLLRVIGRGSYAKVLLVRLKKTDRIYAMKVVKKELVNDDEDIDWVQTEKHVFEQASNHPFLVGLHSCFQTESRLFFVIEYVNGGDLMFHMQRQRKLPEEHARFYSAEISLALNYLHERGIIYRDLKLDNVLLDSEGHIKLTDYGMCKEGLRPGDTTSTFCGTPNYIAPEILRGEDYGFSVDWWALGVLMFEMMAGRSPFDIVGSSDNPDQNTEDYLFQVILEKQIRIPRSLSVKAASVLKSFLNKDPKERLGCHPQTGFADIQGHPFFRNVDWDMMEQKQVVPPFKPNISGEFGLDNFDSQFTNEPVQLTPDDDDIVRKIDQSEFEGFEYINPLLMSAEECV
# [3] = biological target: T1, Protein kinase C iota type (Homo sapiens); details: at 1 µM
# [4] = biological target: Protein kinase C theta type (Homo sapiens) (UniProt Q04759); details: at 0.1 µM
# Protein kinase C theta type (Homo sapiens), sequence (Q04759 whole entry, looked up): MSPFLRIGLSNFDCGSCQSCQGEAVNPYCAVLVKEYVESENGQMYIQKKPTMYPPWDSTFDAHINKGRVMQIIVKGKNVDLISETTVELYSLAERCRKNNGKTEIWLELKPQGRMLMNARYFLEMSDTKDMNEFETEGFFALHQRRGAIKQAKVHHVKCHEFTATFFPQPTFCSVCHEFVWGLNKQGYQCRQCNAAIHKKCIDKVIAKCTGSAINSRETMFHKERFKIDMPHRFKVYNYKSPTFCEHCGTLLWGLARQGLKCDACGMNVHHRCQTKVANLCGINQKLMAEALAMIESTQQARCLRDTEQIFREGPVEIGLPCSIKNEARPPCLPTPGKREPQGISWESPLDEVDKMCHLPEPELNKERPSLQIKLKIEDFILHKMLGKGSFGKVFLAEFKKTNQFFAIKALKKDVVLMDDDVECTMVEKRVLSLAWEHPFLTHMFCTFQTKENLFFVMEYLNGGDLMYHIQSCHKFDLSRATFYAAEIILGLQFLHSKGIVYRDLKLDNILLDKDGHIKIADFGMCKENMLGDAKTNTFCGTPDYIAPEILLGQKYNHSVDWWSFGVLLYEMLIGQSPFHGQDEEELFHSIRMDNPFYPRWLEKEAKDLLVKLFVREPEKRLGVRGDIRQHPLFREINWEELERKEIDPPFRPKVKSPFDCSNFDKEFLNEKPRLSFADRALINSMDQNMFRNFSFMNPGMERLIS
# [5] = biological target: Protein kinase C theta type (Homo sapiens) (UniProt Q04759); details: at 1 µM
# [6] = biological target: Protein kinase C beta type (Homo sapiens) (UniProt P05771); details: at 0.1 µM
# Protein kinase C beta type (Homo sapiens), sequence (P05771 2-671 limits assumed): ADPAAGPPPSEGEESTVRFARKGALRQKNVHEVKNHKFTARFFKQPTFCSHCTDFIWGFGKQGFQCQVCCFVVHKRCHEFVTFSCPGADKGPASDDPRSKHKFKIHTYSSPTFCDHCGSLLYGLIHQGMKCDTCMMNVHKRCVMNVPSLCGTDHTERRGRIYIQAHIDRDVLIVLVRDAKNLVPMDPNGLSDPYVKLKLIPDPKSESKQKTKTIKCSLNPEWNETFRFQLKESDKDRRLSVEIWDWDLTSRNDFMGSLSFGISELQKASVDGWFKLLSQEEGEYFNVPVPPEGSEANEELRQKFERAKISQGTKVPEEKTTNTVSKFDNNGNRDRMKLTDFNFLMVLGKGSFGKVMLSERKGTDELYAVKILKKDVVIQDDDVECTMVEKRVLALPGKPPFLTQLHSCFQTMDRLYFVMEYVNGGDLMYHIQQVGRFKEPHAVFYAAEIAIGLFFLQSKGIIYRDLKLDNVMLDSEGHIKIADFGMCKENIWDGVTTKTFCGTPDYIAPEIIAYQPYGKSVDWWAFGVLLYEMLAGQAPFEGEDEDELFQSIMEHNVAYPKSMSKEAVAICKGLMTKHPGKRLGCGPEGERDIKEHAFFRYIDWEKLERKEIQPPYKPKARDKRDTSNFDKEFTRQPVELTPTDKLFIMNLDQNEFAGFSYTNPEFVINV
# [7] = biological target: Protein kinase C beta type (Homo sapiens) (UniProt P05771); details: at 1 µM
# [8] = biological target: T2, Serine/threonine-protein kinase D1 (Homo sapiens) (UniProt Q15139); details: at 0.1 µM
# T2 sequence (whole entry): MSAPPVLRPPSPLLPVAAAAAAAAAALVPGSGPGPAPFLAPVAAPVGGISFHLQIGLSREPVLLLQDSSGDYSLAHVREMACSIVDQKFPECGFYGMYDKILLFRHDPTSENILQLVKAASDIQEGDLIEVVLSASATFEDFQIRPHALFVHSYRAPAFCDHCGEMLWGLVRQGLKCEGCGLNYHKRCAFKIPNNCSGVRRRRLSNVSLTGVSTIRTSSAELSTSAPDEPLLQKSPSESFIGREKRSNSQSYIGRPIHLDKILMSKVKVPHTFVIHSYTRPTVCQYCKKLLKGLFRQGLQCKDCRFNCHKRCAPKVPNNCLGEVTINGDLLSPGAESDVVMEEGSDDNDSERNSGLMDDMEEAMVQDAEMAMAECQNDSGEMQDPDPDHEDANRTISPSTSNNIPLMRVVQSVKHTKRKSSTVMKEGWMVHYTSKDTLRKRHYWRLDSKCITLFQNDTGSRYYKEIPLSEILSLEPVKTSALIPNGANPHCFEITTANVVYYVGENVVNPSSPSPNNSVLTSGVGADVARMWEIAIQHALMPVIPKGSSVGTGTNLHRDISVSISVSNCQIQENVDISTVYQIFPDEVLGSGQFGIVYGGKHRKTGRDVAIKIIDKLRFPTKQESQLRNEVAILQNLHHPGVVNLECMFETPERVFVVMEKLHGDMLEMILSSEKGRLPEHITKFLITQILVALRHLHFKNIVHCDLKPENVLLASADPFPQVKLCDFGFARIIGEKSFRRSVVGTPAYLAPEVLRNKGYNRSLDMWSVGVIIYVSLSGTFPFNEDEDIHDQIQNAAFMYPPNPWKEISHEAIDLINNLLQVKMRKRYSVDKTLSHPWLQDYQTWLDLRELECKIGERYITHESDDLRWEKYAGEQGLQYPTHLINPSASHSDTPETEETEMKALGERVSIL
# [9] = biological target: T2, Serine/threonine-protein kinase D1 (Homo sapiens); details: at 1 µM
# [10] = biological target: T3, Serine/threonine-protein kinase D2 (Homo sapiens) (UniProt Q9BZL6); details: at 0.1 µM
# T3 sequence (whole entry): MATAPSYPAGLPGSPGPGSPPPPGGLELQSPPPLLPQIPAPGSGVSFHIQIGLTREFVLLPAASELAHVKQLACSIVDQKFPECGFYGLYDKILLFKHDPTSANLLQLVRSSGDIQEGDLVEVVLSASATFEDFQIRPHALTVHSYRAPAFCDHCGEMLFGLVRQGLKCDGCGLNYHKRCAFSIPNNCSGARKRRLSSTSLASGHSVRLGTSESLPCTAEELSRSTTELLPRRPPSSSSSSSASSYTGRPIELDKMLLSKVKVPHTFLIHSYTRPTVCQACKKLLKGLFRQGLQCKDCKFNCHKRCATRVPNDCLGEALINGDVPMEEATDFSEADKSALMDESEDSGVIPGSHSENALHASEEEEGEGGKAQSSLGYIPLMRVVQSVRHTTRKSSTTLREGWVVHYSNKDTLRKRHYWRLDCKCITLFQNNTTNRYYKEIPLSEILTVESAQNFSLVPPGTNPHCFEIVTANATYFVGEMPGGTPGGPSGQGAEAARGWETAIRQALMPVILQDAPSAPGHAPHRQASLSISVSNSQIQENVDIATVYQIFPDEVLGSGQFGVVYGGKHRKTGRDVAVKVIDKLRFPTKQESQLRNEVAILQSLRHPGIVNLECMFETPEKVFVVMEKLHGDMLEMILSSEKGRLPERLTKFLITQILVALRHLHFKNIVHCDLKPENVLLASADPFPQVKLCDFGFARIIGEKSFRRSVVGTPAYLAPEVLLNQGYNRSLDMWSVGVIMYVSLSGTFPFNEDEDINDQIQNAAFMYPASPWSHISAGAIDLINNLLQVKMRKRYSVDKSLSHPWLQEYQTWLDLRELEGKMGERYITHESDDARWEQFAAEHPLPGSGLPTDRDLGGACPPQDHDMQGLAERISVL
# [11] = biological target: T3, Serine/threonine-protein kinase D2 (Homo sapiens); details: at 1 µM
# [12] = biological target: T4, Serine/threonine-protein kinase D3 (Homo sapiens) (UniProt O94806); details: at 0.1 µM
# T4 sequence (whole entry): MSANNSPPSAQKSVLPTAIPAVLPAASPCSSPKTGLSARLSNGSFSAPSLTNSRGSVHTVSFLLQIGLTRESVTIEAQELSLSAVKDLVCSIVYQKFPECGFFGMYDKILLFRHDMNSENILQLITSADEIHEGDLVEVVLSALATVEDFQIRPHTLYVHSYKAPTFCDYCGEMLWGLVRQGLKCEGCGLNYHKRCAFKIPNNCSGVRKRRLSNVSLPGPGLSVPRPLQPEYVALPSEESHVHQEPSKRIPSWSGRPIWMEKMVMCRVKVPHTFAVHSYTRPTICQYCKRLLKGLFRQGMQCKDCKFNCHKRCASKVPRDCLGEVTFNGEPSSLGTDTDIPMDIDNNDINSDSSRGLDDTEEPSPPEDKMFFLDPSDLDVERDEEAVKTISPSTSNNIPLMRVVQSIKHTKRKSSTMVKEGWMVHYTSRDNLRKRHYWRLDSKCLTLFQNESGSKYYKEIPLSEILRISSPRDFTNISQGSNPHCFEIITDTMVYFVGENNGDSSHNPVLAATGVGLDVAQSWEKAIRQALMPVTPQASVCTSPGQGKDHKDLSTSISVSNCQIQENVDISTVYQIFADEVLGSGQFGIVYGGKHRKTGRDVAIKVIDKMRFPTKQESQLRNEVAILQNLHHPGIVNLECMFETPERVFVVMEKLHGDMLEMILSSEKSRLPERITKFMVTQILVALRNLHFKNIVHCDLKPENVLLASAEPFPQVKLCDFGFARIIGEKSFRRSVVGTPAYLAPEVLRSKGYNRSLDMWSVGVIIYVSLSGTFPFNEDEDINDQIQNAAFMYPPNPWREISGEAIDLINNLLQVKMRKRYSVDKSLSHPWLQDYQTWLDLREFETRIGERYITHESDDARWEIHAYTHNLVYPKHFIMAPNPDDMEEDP
# [13] = biological target: T4, Serine/threonine-protein kinase D3 (Homo sapiens); details: at 1 µM
# [14] = biological target: T5, cGMP-dependent protein kinase 1 (Homo sapiens) (UniProt Q13976); details: at 0.1 µM
# T5 sequence (whole entry): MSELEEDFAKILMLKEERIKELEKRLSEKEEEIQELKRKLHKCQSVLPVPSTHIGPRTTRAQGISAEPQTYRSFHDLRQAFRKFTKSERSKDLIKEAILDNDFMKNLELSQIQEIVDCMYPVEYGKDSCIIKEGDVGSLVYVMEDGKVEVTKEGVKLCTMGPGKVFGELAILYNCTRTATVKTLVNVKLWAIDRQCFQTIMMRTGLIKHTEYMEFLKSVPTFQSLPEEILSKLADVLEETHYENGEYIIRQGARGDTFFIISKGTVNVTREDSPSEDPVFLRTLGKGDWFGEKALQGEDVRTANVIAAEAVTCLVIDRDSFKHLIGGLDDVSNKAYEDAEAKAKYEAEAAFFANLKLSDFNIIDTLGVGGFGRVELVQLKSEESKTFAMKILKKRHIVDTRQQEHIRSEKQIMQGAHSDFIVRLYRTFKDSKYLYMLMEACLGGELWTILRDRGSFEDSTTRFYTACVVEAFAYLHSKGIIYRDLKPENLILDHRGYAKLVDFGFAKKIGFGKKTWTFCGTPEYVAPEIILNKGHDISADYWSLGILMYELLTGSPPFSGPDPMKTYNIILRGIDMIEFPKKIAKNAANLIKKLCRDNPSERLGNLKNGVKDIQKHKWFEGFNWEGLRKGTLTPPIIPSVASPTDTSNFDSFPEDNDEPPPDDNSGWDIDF
# [15] = biological target: T5, cGMP-dependent protein kinase 1 (Homo sapiens); details: at 1 µM
# [16] = biological target: T6, cGMP-dependent protein kinase 2 (Homo sapiens) (UniProt Q13237); details: at 0.1 µM
# T6 sequence (whole entry): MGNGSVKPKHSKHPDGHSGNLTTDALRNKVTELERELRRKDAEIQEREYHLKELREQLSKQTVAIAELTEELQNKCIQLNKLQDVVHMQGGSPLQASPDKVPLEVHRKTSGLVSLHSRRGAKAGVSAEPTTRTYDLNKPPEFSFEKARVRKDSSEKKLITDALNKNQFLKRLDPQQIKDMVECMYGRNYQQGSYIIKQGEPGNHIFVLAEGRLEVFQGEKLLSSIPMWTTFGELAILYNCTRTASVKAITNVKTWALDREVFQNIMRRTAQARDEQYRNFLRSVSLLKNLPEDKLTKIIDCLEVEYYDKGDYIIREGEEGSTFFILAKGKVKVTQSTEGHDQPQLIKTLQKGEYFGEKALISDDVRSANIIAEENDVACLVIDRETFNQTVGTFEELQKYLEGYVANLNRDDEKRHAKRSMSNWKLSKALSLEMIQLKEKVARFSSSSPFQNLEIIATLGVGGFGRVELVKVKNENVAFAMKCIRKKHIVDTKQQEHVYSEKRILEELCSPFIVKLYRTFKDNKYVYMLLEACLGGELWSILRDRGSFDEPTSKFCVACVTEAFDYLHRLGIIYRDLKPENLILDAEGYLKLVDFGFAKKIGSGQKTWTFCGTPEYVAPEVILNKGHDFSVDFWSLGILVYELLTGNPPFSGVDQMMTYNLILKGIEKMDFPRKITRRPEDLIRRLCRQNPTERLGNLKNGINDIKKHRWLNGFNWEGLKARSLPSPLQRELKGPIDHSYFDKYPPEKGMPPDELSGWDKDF
# [17] = biological target: T6, cGMP-dependent protein kinase 2 (Homo sapiens); details: at 1 µM
# [18] = biological target: T7, cAMP-dependent protein kinase catalytic subunit PRKX (Homo sapiens) (UniProt P51817); details: at 0.1 µM
# T7 sequence (whole entry): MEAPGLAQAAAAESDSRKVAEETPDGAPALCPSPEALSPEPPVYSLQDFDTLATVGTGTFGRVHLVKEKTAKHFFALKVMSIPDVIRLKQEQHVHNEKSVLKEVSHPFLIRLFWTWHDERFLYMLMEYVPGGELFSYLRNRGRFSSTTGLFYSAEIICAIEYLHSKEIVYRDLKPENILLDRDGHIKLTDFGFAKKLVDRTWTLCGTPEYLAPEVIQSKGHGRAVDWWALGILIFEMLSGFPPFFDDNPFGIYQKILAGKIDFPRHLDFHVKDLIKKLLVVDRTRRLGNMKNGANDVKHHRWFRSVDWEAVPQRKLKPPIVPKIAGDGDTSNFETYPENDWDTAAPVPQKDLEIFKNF
# [19] = biological target: T7, cAMP-dependent protein kinase catalytic subunit PRKX (Homo sapiens); details: at 1 µM
# [20] = biological target: Rho-associated protein kinase 1 (Homo sapiens) (UniProt Q13464); details: at 0.1 µM;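 further: values are mean percent inhibition of ROCK1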
# Rho-associated protein kinase 1 (Homo sapiens), sequence (Q13464 2-1354 limits assumed): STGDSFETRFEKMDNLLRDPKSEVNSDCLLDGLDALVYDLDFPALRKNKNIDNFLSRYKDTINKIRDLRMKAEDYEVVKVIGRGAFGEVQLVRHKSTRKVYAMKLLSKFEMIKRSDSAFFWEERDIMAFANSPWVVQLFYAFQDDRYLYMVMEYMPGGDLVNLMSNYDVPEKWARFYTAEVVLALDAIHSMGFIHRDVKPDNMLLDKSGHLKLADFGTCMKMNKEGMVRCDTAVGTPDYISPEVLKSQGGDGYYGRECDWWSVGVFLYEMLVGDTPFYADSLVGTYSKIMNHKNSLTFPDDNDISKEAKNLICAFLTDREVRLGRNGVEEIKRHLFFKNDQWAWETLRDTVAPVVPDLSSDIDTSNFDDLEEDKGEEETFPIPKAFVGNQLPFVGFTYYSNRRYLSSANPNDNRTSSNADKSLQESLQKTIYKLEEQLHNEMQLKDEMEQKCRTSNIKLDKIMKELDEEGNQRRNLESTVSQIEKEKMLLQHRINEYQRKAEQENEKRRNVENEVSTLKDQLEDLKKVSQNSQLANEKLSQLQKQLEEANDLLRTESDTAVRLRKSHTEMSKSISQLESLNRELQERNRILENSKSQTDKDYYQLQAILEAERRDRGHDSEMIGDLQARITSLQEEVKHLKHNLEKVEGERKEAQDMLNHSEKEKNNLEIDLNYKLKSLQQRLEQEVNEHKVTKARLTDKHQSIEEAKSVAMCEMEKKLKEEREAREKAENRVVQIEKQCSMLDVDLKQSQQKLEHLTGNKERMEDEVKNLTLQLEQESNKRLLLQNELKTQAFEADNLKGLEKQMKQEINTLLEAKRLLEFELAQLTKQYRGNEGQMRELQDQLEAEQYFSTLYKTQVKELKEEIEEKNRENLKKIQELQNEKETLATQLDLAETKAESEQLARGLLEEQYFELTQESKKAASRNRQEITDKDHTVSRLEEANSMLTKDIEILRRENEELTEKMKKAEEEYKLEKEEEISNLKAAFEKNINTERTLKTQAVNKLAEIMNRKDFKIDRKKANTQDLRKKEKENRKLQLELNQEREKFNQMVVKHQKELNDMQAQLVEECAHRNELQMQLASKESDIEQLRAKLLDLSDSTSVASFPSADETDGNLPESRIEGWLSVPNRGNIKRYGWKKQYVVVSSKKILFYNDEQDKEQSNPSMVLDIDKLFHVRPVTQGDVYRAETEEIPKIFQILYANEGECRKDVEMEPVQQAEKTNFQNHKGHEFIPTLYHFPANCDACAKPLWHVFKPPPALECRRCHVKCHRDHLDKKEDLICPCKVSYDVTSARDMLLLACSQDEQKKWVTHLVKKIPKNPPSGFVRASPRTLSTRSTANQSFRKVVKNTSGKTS
Compound,inhibition [1],inhibition [2],inhibition [3],inhibition [4],inhibition [5],inhibition [6],inhibition [7],inhibition [8],inhibition [9],inhibition [10],inhibition [11],inhibition [12],inhibition [13],inhibition [14],inhibition [15],inhibition [16],inhibition [17],inhibition [18],inhibition [19],inhibition [20]
Fc1cccc(COc2ccc(Nc3ncnc4sc(-c5cccs5)cc34)cc2Cl)c1,2.13%,0.71%,1.19%,0.32%,0.01%,-0.19%,0.44%,0.09%,0.23%,-1.32%,-1.2%,-0.65%,-0.35%,1.57%,1.96%,0.03%,0.73%,0.64%,0.87%,1.73%
CCn1c(-c2nonc2N)nc2cncc(C(=O)N3CCNCC3)c21,0.03%,1.74%,0.89%,3.06%,3.7%,1.85%,3.67%,5.23%,6.72%,5.57%,4.19%,5.65%,4.94%,5.91%,9.25%,6.28%,7.34%,3.9%,3.75%,
O=C1NC(=O)C(N2CCc3ccccc32)=C1c1ccc(Cl)cc1,2.33%,1.4%,3.19%,2.06%,1.93%,1.71%,1.65%,3.74%,5.59%,4.57%,4.56%,5.53%,6.02%,3.3%,4.19%,2.11%,4.33%,1.91%,0.77%,1.88%
Nc1ncnc2occ(-c3ccc(NC(=O)Nc4cc(C(F)(F)F)cc(C(F)(F)F)c4)cc3)c12,-0.32%,0.16%,2.82%,0.72%,-1.36%,0.68%,0.44%,1.17%,1.94%,1.61%,1.29%,1.47%,1.15%,1.23%,1.54%,0.73%,1.97%,-0.03%,-3.64%,6.3%
